Assay [1] has as its target Rap guanine nucleotide exchange factor 3 (Homo sapiens) (UniProt O95398). In words: Confirmatory qHTS for antagonist of cAMP-regulated guanine nucleotide exchange factor 3 (EPAC1) (AID 1645880). Also: nearly all actives have a fitted effect of over 55% in size.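 As to activity, negative = inhibition: plate controls were DMSO only for no effect and full effect of the ATA control for full effect.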 As to conditions: EPAC1 Rap1B-BODIPY-GDP exchange, fluorescence; activity, negative = inhibition: at 115 µM (top of the series). Put shortly: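 Released BODIPY-GDP fluoresces less than Rap1-bound BODIPY-GDP; the signal is followed at 480/540 nm at 5-min intervals over 30 min, after 5 min at room temperature. Reactions contain 100 nM EPAC1, 250 nM RAP1B-BODIPY-GDP and 50 uM GDP; results are normalized to ATA and DMSO.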
On the technique in general: Quantitative high-throughput screening tests each substance at several concentrations.

For assay [2] the target is unchanged. The experiment in a line: Confirmatory qHTS for agonist of cAMP-regulated guanine nucleotide exchange factor 3 (EPAC1) (AID 1645881). Also: nearly all actives have a fitted effect of over 75% in size.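 As to activation: EPAC1 catalysed release of BODIPY-GDP from Rap1B seen as fluorescence loss; 100% = effect of cAMP agonist control.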
For assay [3], the target named is Rap guanine nucleotide exchange factor 4 (Homo sapiens) (UniProt Q8WZA2). In words: Confirmatory qHTS for agonist of cAMP-regulated guanine nucleotide exchange factor 4 (EPAC2) (AID 1645884).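 Also: nucleotide exchange releases bodipy-GDP from Rap1 and this lowers its fluorescence; nearly all actives have a fitted effect of over 65% in size.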 As to activation: % is scaled to controls: 0 for no effect and ±100 for the full control effect.
Sequence of Rap guanine nucleotide exchange factor 4 (Homo sapiens) (Q8WZA2 whole entry, looked up): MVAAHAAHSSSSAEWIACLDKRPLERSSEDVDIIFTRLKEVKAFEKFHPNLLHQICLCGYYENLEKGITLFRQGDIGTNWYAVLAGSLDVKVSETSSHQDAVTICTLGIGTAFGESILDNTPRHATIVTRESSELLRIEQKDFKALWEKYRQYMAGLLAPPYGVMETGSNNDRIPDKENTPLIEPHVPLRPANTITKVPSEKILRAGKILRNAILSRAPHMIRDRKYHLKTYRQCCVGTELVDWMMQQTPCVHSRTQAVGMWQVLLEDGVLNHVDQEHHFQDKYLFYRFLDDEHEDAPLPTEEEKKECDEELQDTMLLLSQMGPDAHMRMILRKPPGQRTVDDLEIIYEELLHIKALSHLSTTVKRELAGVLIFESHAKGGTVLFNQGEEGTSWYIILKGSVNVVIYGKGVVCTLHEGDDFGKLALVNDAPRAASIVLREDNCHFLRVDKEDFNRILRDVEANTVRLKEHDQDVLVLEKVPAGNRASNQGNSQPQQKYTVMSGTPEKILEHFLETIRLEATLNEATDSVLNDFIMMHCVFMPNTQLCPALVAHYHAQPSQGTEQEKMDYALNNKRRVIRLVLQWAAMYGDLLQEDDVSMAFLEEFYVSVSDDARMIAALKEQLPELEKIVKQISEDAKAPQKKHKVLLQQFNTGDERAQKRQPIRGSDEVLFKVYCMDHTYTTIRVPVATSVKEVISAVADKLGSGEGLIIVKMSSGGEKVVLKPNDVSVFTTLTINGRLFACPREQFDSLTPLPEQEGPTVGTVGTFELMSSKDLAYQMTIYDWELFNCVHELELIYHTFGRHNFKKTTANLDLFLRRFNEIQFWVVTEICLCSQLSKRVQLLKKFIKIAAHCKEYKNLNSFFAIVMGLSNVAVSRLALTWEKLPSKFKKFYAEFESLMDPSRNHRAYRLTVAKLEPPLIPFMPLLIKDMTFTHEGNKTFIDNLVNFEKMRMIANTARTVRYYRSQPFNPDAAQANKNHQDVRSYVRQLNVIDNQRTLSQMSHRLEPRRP
The target is the same in assay [4]. In words: Confirmatory qHTS for antagonist of cAMP-regulated guanine nucleotide exchange factor 4 (EPAC2) (AID 1645885). Also: nearly all actives have a fitted effect of over 25% in size.
In assay [5] the target is Rap guanine nucleotide exchange factor 3 (Homo sapiens) (UniProt O95398). In words: Counterscreen qHTS for agonist of cAMP-regulated guanine nucleotide exchange factor 3 (EPAC1) (AID 1645889). Also: nearly all actives have a fitted effect of over 40% in size. As to activation: % of control where 0% means no effect. Put shortly: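 Rap1B-BODIPY-GDP 250 nM + GDP 50 uM; cpds 7-pt, final 9.74 nM–152 uM (activator mode) or from 7.32 nM upwards (inhibitor mode); RT; FI 480/540 nm at 5 and 30 min, then ± cAMP, reread.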
Sequence of Rap guanine nucleotide exchange factor 3 (Homo sapiens) (O95398 whole entry, looked up): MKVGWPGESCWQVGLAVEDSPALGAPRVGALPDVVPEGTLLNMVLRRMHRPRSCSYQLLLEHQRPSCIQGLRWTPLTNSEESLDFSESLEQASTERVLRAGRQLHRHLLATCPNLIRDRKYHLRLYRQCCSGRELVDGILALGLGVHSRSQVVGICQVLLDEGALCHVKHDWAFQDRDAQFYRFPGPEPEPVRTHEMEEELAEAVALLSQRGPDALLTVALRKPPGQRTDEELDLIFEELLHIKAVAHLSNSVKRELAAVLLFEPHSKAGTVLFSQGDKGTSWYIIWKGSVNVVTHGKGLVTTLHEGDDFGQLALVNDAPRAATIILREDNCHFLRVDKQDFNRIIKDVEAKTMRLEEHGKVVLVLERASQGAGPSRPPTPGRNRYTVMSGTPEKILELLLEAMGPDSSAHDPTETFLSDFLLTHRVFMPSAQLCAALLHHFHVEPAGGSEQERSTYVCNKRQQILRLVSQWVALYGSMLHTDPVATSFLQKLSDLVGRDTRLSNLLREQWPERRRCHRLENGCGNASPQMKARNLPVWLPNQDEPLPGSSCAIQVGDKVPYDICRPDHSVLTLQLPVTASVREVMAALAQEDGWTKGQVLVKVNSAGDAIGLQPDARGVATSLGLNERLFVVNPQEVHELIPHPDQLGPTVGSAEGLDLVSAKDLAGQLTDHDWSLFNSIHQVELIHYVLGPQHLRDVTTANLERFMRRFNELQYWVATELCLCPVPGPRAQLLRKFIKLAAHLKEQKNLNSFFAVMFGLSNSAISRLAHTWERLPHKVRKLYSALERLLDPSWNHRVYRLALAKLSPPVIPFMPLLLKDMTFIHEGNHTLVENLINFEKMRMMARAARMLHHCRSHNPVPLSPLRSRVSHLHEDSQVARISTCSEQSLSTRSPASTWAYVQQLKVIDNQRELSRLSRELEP
For orientation: A counterscreen serves to expose hits that act by an unwanted route or on another target.

Potency and activation data for 28 compounds are collected here from PubChem BioAssay (NCATS).

Inconclusive results are not listed. Values without a mark were called inactive. The source made the active and inactive calls. Calls follow the shape of the dose curve; as a rule, active = well fitted curve in the direction sought with a large enough effect; inconclusive = small, poorly fitted or top-dose-only effect, or another doubt; inactive = no such curve, though single readings can be large; an effect the other way counts as inactive or inconclusive.
Potency is read from the fitted curve at half-maximal effect.

`Cc1ccc(CNC(=O)c2ccc3c(c2)nc(C)n3-c2cccc(F)c2)cc1`: the Potency entry in assay [1], in assay [2], in assay [3], in assay [4] and in assay [5] was “inactive” in each case.
As for `CCC(CC)C(=O)N1c2ccccc2C(C)(c2ccccc2)CC1(C)C` (stereo not given), the Potency result in assay [1], in assay [2], in assay [3], in assay [4] and in assay [5] was “inactive” each time.
As for `Cn1/c(=N\NC(=O)C2CCCCC2)sc2ccccc21`, the Potency result in assay [1], in assay [2], in assay [3], in assay [4] and in assay [5] was “inactive” throughout.
As for `COc1cccc(CC(=NO)c2cccc(OC)c2)c1`, the Potency result in assay [1], in assay [2] and in assay [4] was “inactive” each time. For the same compound, the activation in assay [3] is 4.78% [at 17.1 µM, percent relative to cAMP agonist control]; in assay [5], 2.23% [at 30.8 µM].
With `COc1ccc(C(CC(=O)N2CCCC2)c2ccc(F)cc2)cc1` (stereo not given), the Potency result in assay [1], in assay [2] and in assay [4] was “inactive” each time. Further, the activation in assay [3] was 0% [at 17.1 µM, percent relative to cAMP agonist control]; in assay [5], 0.37% [at 30.8 µM].
In the case of `COc1cccc(C(=O)C(CCC#N)c2ccccc2)c1` (stereo not given), the Potency result in assay [1], in assay [2], in assay [3], in assay [4] and in assay [5] was “inactive” throughout.
`CCN1CCN(C2=CC3=CC(=C(C#N)C#N)CCC3CC2)CC1` (stereo not given): the Potency entry in assay [1] is “inactive”. Besides, the Potency in assay [2] was 79.4 µM (active); in assay [3] it was 100 µM (active); in assay [4], 67.5 µM (active); in assay [5], 10 µM (active).
The like results for `CC(=O)Nc1cccc(/C(C)=N/Nc2ccc(S(=O)(=O)Nc3ccccc3C(=O)O)cc2[N+](=O)[O-])c1` were, in that order, 21.3 µM (active), “inactive”, “inactive”, “inactive” and “inactive”.
Take `Cn1cc(C(=O)C(=O)N2CCCCC2)c2ccccc21`: the Potency result in assay [1], in assay [2], in assay [3], in assay [4] and in assay [5] was “inactive” in each case.
With `C=CCn1c(SCC(=O)NC(N)=O)nnc1-c1cc2c(s1)CCC(CC)C2` (stereo not given), the Potency result in assay [1], in assay [2], in assay [3], in assay [4] and in assay [5] was “inactive” throughout.
For the compound `CCOc1cc(/C=C2/SC(=S)NC2=O)ccc1OC(=O)c1ccco1`, the Potency in assay [1] was 37.9 µM (active); in assay [4], 16.9 µM (active). Further, the Potency entry in assay [2], in assay [3] and in assay [5] was “inactive” each time.
For `Cc1ccc(CNC(=O)COc2ccc(C(=O)c3ccc(F)cc3)cc2)cc1`, the Potency result in assay [1], in assay [2], in assay [3], in assay [4] and in assay [5] was “inactive” throughout.
`COc1ccc(N2CCN(CCCNC(=O)c3ccc4nc(CCc5ccccc5)oc4c3)CC2)cc1`: the Potency result in assay [1], in assay [2], in assay [3], in assay [4] and in assay [5] was “inactive” in each case.
`Cc1ccc(C)c(-n2c(CCC(=O)O)ccc2-c2ccc(Cl)cc2)c1`: the Potency result in assay [1], in assay [2], in assay [3], in assay [4] and in assay [5] was “inactive” each time.
Turning to `COc1cc2nc(N3CCNCC3)nc(N)c2cc1OC`, the Potency result in assay [1], in assay [2] and in assay [5] was “inactive” throughout. Besides, the Potency was 100 µM (active) in assay [3] and 67.5 µM (active) in assay [4].
Consider `CC(=O)c1cccc(NC(=O)c2c(-c3ccccc3)c(-c3ccccc3)nn(C)c2=O)c1`, for which the Potency result in assay [1], in assay [2], in assay [3], in assay [4] and in assay [5] was “inactive” each time.
Regarding `Cc1ccc(S(=O)(=O)N2[C@@H](c3ccccc3)C(C(=O)O)=CC[C@H]2c2ccc(C(C)C)cc2)cc1`, the Potency in assay [1] is 75.7 µM (active). Further, the Potency result in assay [2], in assay [3], in assay [4] and in assay [5] was “inactive” in each case.
For `O=CN(c1ccccc1)c1ccc2ccccc2c1`, the Potency result in assay [1], in assay [2] and in assay [4] was “inactive” throughout. Moreover, the activation in assay [3] is 1.36% [at 17.1 µM, percent relative to cAMP agonist control]; in assay [5], 4.55% [at 30.8 µM].
Turning to `O=C1/C(=C/c2ccc(O)c(O)c2)SC(=S)N1Nc1ccccc1`, the Potency in assay [1] was 16.9 µM (active). Further, the Potency result in assay [2], in assay [3], in assay [4] and in assay [5] was “inactive” in each case.
As for `CCC(=O)NC(c1ccc(C)cc1)c1ccc2cccnc2c1O` (stereo not given), the Potency entry in assay [1], in assay [2], in assay [3] and in assay [5] was “inactive” each time. For the same compound, the Potency in assay [4] was 5.36 µM (active).
In the case of `COc1cc(C(=O)NCC(=O)N/N=C(\C)Cc2ccccc2)cc(OC)c1OC`, the Potency result in assay [1], in assay [2], in assay [3], in assay [4] and in assay [5] was “inactive” each time.
With `CCOC(=O)c1cc(-c2nnc(SCC(=O)Nc3ccc(F)cc3)o2)c(C)nc1C`, the Potency entry in assay [1], in assay [2], in assay [3], in assay [4] and in assay [5] was “inactive” in each case.
`O=C(COC(=O)COc1ccc(Cl)cc1Cl)NC1CCCC1`: the Potency entry in assay [1], in assay [2] and in assay [4] was “inactive” throughout. Also, the activation in assay [3] is 9.18% [at 17.1 µM, percent relative to cAMP agonist control]; in assay [5], -1.05% [at 30.8 µM].
`O=C(O)CCn1cc(C2CC(c3ccccc3)=NN2c2ccccc2)c(-c2ccccc2)n1` (stereo not given): the Potency result in assay [1], in assay [2], in assay [3], in assay [4] and in assay [5] was “inactive” throughout.
For `COc1cc(NC(=O)c2ccnc(N)c2)cc(C(=O)Nc2cccc(C(F)(F)F)c2)c1`, the Potency in assay [1] was 42.6 µM (active). Besides, the Potency entry in assay [2], in assay [3], in assay [4] and in assay [5] was “inactive” in each case.
`Cc1cc(C)n(CCOc2ccc(Br)cc2)n1`: the Potency entry in assay [1], in assay [2] and in assay [4] was “inactive” in each case. In addition, the activation was 1.04% [at 17.1 µM, percent relative to cAMP agonist control] in assay [3] and 4.02% [at 30.8 µM] in assay [5].
As to `CCC/C=C/c1ccc(CN2C(CC(C)C)C(=O)N(Cc3cn(CCC4OCCO4)nn3)CCS2(=O)=O)cc1` (stereo not given), the Potency was 37.9 µM (active) in assay [1] and 23.9 µM (active) in assay [4]. Besides, the Potency result in assay [2], in assay [3] and in assay [5] was “inactive” each time.
Consider `COc1cc(CN2CCN(C(=O)CC(C)C)CC2)c([N+](=O)[O-])cc1OC`, for which the Potency result in assay [1], in assay [2] and in assay [4] was “inactive” in each case. For the same compound, the activation is 2.13% [at 17.1 µM, percent relative to cAMP agonist control] in assay [3] and 8.51% [at 30.8 µM] in assay [5].
